IL1B secr inh: qHTS for Inhibitors of Inflammasome Signaling: IL-1-beta AlphaLISA Primary Screen; THP-1 LPS/ATP IL-1B secretion, AlphaLISA, 16 h; active compounds read low; activity change, % at 57.5 µM; 360,000 tested, 4.7% active; AID 743279, 2014; in the data active = activity change below about -50%; inconclusive = mostly about -30% to -49%
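THP-1 cells pretreated 1 hr with compounds (up to 57.5 uM final), then stimulated with LPS (250 ng/mL final) plus ATP (1.25 mM final); secreted IL-1B measured by AlphaLISA after 16 hr, decreased signal indicating inhibition.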
TDP1 cell noCPT: qHTS for Inhibitors of human tyrosyl-DNA phosphodiesterase 1 (TDP1): qHTS in cells in absence of CPT | DT40 Tdp1-/- hTDP1 cells, no CPT, ATP luminescence, 48 h | Potency, µM (doses to about 46.2 µM), for inactives: at the highest dose activity change, negative = growth inhibition, usual class: inhibitors | 420,000 tested, 15% active; also: potency is read from the fitted curve at half-maximal effect; nearly all actives have a fitted effect of over 55% in size
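No-CPT arm: Tdp1-/-;hTDP1 DT40 cells (400/well) plus compounds, incubated ≥48 hr at 37 °C. Readout CellTiter-Glo luminescence.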
TDP1 cell CPT: qHTS for Inhibitors of human tyrosyl-DNA phosphodiesterase 1 (TDP1): qHTS in cells in presence of CPT; Potency, µM (titrated, usually from 46.2 µM), without a hit: at the top dose activity change, negative = growth inhibition, usual class: inhibitors; chicken DT40 Tdp1-/-;hTDP1 cells + 20 nM CPT, ATP luminescence, 48 h; AID 686979, 2013; 420,000 tested, 12% active; also: potency is read from the fitted curve at half-maximal effect; nearly all actives have a fitted effect of over 55% in size
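Chicken DT40 Tdp1-/- cells complemented with human TDP1, 400 cells/well, exposed to compounds plus 20 nM camptothecin for at least 48 h at 37 C; viability read as ATP content by CellTiter-Glo luminescence.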
HT1080NT lethal: qHTS for induction of synthetic lethality in tumor cells producing 2HG: qHTS for the HT-1080-NT fibrosarcoma cell line. HT-1080-NT fibrosarcoma viability, CellTiter-Glo ATP luminescence, 48 h. Potency, µM (top dose mostly 46.1 µM), for the others: at the top dose activity, negative = less viability, actives largely listed as cytotoxic. 360,000 tested, 1.6% active. AID 686970, 2013;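 also: NT is the 2HG producing partner of a matched IDH1 knockdown line; potency is read from the fitted curve at half-maximal effect; 0% = DMSO-treated cells and -100% = media-only wells without cells; nearly all actives have a fitted effect of over 55% in size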
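Luminescent CellTiter-Glo readout after 48 hours of compound exposure at 37 degrees C defined viability of HT-1080-NT cells. Activity was normalized to DMSO wells and cell-free media wells; concentration-response curves were fitted and assigned curve classes.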
HT1080 IDH1KD tx: qHTS for induction of synthetic lethality in tumor cells producing 2HG: qHTS for the HT-1080-IDH1KD cell line | HT-1080 IDH1 knockdown viability, ATP luminescence, 48 h | Potency, µM (highest dose often 46.1 µM), for inactives: at the highest dose activity, negative = toxicity, actives largely listed as cytotoxic | 360,000 tested, 2% active;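 also: potency is read from the fitted curve at half-maximal effect; 0% = DMSO wells and -100% = cell-free medium wells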
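Using the IDH1-knockdown HT-1080 line run in the same batch and compound series as the NT line, viability after 48 h at 37 °C was determined by CellTiter-Glo luminescence and expressed as % activity.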
* marks the source's active call; other numbers are inactive results; i = inactive; ? = inconclusive; · = no result shown; ! = repeats disagree; [ ] = another dose, or the depositor's remark. A selection: hits, their analogues and other compounds. The true share with any hit is near 19%. Unless noted, calls follow the shape of the dose curve; as a rule, active = well fitted curve in the direction sought with a large enough effect; inconclusive = small, poorly fitted or top-dose-only effect, or another doubt; inactive = no such curve, though single readings can be large; an effect the other way counts as inactive or inconclusive. Unless noted, % is scaled to controls: 0 for no effect and ±100 for the full control effect.

SMILES	IL1B secr inh	TDP1 cell noCPT	TDP1 cell CPT	HT1080NT lethal	HT1080 IDH1KD tx
CCOC(=O)C1=C(C)N=c2sc(=Cc3cc(Cl)c(OCC(=O)O)c(Cl)c3)c(=O)n2C1c1cccc(OC)c1 (configuration not stated)	-18	?	16µM*	26µM*	21µM*
O=C(CSc1n[nH]c(=O)n1-c1cccnc1)Nc1ccccc1Cl	17	-4%	19%	4%	2%
COc1ccc2cnnc(SCC(=O)Nc3ccc(C(C)=O)cc3)c2c1OC	-11	?	-13%	1%	0%
CCOCCN1CCN(c2c3c(nc4cc(-c5ccc(F)cc5)nn24)CCC3)CC1	-7	16µM*	?	0%	1%
CC(=O)Oc1ccc(OC(C)=O)c(SCCCCCCl)c1	-63*	2.9µM*	2.1µM*	?	?
c1cc(Nc2ncnc3sc4c(c23)CCC4)ccn1	-6	?	?	-14%	7%
O=S(=O)(c1ccccc1)N1CCC2(CCN(C(c3ccccc3)c3ccccc3)CC2)CC1	·	?	-8%	·	·
CCCCn1cnc2c(SCc3ccccc3Cl)nc(N)nc21	-87*	?	-4%	-25%	-26%
COc1cccc(NC(=O)c2ccc(C(=O)c3ccccc3)o2)c1	?	18µM*	?	-19%	-26%
COc1ccc(C(=O)NCCn2cc(SCC(N)=O)c3ccccc32)cc1	0	7%	1%	23%	4%
[O-]/[N+](=C\c1ccccc1)[C@@H]1CCCC[C@@H]1/[N+]([O-])=C/c1ccccc1	20	-8%	0%	?	13%
O=C(NCCN1CCOCC1)c1cccc(S(=O)(=O)N(Cc2ccccc2)c2ccccc2)c1	5	-27%	?	0%	-1%
Cc1ccc(-c2cc(C(=O)Oc3ccccc3)c3cc(C)ccc3n2)cc1	·	-8%	7%	·	·
CCC(C)NC(=O)CCCc1nnc2n(CC(C)C)c(=O)c3sccc3n12 (configuration not stated)	·	-10%	2%	·	·
Oc1cc2c(c(Cl)c1O)CCNC[C@H]2c1ccccc1	·	17µM*	12µM*	·	·
COc1cc(-c2cnc3c(NC=O)cc(-c4cccc(C(F)(F)F)c4)cn23)cc(OC)c1OC	24	5.2µM*	5.8µM*	?	?
Cc1ccc(-c2cnc(NCc3c(F)cccc3Cl)n2C)cc1	·	23µM*	15µM*	·	·
CCN(CC(=O)NC1CCCC1)S(=O)(=O)c1ccc(F)cc1	16	5%	-2%	5%	17%
COC(=O)c1ccc(C(=O)OC)c(NC(=O)CSc2nc(-c3ccco3)cc(C(F)(F)F)n2)c1	18	?	?	11%	7%
CCc1ccc(C(=O)COC(=O)c2cncc(Br)c2)cc1	30	5%	5%	-8%	1%
c1ccc(CNc2ncnc3sc4c(c23)CCCC4)nc1	-12	23µM*	16µM*	-4%	-4%
Cc1c(Cl)cccc1NC(=O)C(CCS(C)(=O)=O)N1Cc2ccccc2C1=O (configuration not stated)	·	-38%	?	·	·
COC(=O)c1scc(C)c1NC(=O)c1ccc(Cl)cc1	6	?	-8%	1%	0%
COc1ccc2c(c1)c1c(c(=O)n(Cc3ccccc3)c(=O)n1Cc1cc(C)ccc1C)n2C	·	-8%	7%	·	·
CCCCC(=O)Nc1cccc(-c2nc3ncccc3o2)c1	-25	-28%	-21%	5%	-1%
SMILES	IL1B secr inh	TDP1 cell noCPT	TDP1 cell CPT	HT1080NT lethal	HT1080 IDH1KD tx
Cc1ccc(S(=O)(=O)N2CCOCC2)cc1NC(=O)CN(C)CC(=O)Nc1cccc(F)c1	-16	21µM*	?	-14%	-11%
Cn1ncc2c(N3CCN(c4cccc(Cl)c4)CC3)ncnc21	·	5.8µM*	?	·	·
Cc1cc(SCC(=O)N2CCC(c3noc4ccc(F)cc34)CC2)nc2ccccc12	?	?	23µM*	0%[9.24 µM]	1%
Nc1c(S(=O)(=O)c2ccccc2)c2nc3ccccc3nc2n1/N=C/c1cccc(O)c1	-72*	23µM*	15µM*	-30%	-3%[9.24 µM]
Cc1cccc(N=Nc2c(N)n[nH]c2N)c1	-25	4%	-1%	5%	14%
Cc1ccc(NC(=O)c2c(C)nc3sc(C(=O)Nc4ccc(F)cc4)c(N)c3c2-c2ccc(C)o2)c(C)c1	·	18µM*	?	·	·
Cc1cccc[n+]1CC(=O)c1ccc(Cl)cc1	-5	-2%	-2%	8%	6%
CN1CCN(c2ncnc3c2cnn3-c2cccc(Cl)c2)CC1	·	16µM*	16µM*	·	·
O=C(N/N=C/c1ccnc2ccccc12)c1ccccc1O	-20	12µM*	3.3µM*	-1%	-3%
Cc1ccc(NC(=O)COc2ccc3oc4c(c3c2)CCCC4)cc1C	·	-27%	-26%	·	·
Cc1oc(-c2ccccc2)nc1Cn1cccc1C1=NC(c2ccccc2)CO1 (configuration not stated)	-10	23µM*	?	-13%	?
COc1ccc2nc(Nc3nc4cc5c(cc4s3)OCO5)sc2c1	38	7.3µM*	?	-4%	-7%
c1ccc(N/N=C(\Cc2ncc[nH]2)c2ccccc2)cc1	-2	-1%	14%	-18%	-16%
CC(C)N(C(=O)N1CCC(c2nc(-c3ccncc3)no2)CC1)C(C)C	0	18µM*	?	-16%	-24%
O=C(COCc1ccccc1)N[C@@H]1c2ccccc2CC[C@@H]1OCc1ccccc1	-51*	?	?	-12%	-11%
CCOC(=O)c1ccc(NC(=S)N2CCSC2c2ccc(Br)cc2)cc1 (configuration not stated)	22	?	?	-2%	-1%
O=C1c2ccccc2C(=O)N1c1ccc(O)cc1	·	1%	-2%	·	·
CCOC(OCC)c1cn(Cc2ccc(C(=O)c3ccccc3)cc2)nn1	41	23µM*	23µM*	?	?

Bioassay records from PubChem BioAssay.
